Measurements from PubChem BioAssay (NCI).
Compounds without any hit were thinned out: in the full panel of roughly 79,000, 15% have a hit. Active and inactive are the calls of the source. Rule as the data show it: active = growth inhibition above about 70%; inactive = the rest.

Legend:
[1] = NCI Yeast Anticancer Drug Screen. Data for the rad52 strain (AID 147);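 also: 0% = growth of vehicle-treated control cultures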; conditions: S. cerevisiae rad52 mutant growth inhibition, stronger effect = higher value
Outline: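 Screen used a yeast mutant impaired in DNA repair. After compound exposure, growth was measured. Values reflect inhibition compared with vehicle-treated cells.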

[2] = NCI Yeast Anticancer Drug Screen. Data for the rad50EPP+ strain (AID 151);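 also: 0% = growth of vehicle-treated control cultures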; conditions: S. cerevisiae rad50 mutant strain, stronger effect = higher value
Outline: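 Exposing the rad50EPP+ strain to each compound, growth was compared with vehicle-only cultures to give inhibition.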

[3] = NCI Yeast Anticancer Drug Screen. Data for the mgt1 strain (AID 153); conditions: S. cerevisiae mgt1 mutant growth inhibition, stronger effect = higher value
Outline: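 Genetically defined yeast (mgt1) treated with compound; inhibition of growth expressed against vehicle-treated controls.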

[4] = NCI Yeast Anticancer Drug Screen. Data for the rad50 strain (AID 155);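 also: 0% = growth of vehicle-only cultures of the same strain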; conditions: S. cerevisiae rad50 strain growth inhibition, stronger effect = higher value
Outline: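 Relative growth inhibition (compound vs vehicle) was measured in yeast with a defined repair-gene alteration.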

[5] = NCI Yeast Anticancer Drug Screen. Data for the mec2-1 strain (AID 157); conditions: S. cerevisiae mec2-1 strain, stronger effect = higher value
Outline: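 Readout is yeast growth inhibition, normalised to vehicle-treated controls, in the mec2-1 strain exposed to compound.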

[6] = NCI Yeast Anticancer Drug Screen. Data for the rad14 strain (AID 159);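 also: 0% = growth of vehicle-treated control cultures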; conditions: S. cerevisiae rad14 strain growth inhibition, stronger effect = higher value
Outline: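 Screen for anticancer potential: a yeast strain altered in DNA damage repair is grown with compound, and reduced growth is quantified against vehicle controls.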

[7] = NCI Yeast Anticancer Drug Screen. Data for the sgs1 mgt1 strain (AID 161);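 also: 0% = growth of cultures given vehicle only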; conditions: S. cerevisiae sgs1 mgt1 strain, stronger effect = higher value
Outline: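 Percent growth inhibition was derived by comparing compound-exposed mutant yeast with vehicle-exposed cultures. The strain carries alterations in DNA damage repair.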

[8] = NCI Yeast Anticancer Drug Screen. Data for the CLN2oe strain (AID 163);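 also: 0% = growth of vehicle-only control cultures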; conditions: S. cerevisiae CLN2oe strain, stronger effect = higher value
Outline: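 Values reflect how much compound exposure reduced yeast growth, referenced to vehicle-exposed cells. Assay organism is a strain with a defined genetic change affecting cell-cycle control.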

[9] = NCI Yeast Anticancer Drug Screen. Data for the cln2 rad14 strain (AID 165);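 also: 0% = growth equal to vehicle treated cultures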; conditions: S. cerevisiae cln2 rad14 strain, stronger effect = higher value
Outline: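 Relative to vehicle controls, growth inhibition of compound-treated cln2 rad14 yeast was recorded.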

[10] = NCI Yeast Anticancer Drug Screen. Data for the bub3 strain (AID 167); conditions: S. cerevisiae bub3 mutant strain, stronger effect = higher value
Outline: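 Screening used yeast with an engineered genetic alteration affecting cell cycle control. Compound-exposed cultures were compared with vehicle cultures, and reduced growth was taken as inhibition.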

[11] = NCI Yeast Anticancer Drug Screen. Data for the wt2 strain (AID 169);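 also: 0% = growth of vehicle-treated yeast cultures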; conditions: S. cerevisiae wt2 strain growth inhibition, stronger effect = higher value
Outline: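 Values express reduction in yeast growth under compound treatment, referenced to vehicle-treated cells.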

[12] = NCI Yeast Anticancer Drug Screen. Data for the mlh1 strain (AID 171);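 also: 0% = growth of vehicle-treated control cultures of the same strain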; conditions: S. cerevisiae mlh1 strain growth inhibition, stronger effect = higher value
Outline: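 Steps: expose the defined-mutant yeast strain to compound; expose a parallel culture to vehicle; measure growth; express compound effect as inhibition relative to the vehicle culture.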

[13] = NCI Yeast Anticancer Drug Screen. Data for the sgs1 strain (AID 173);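 also: 0% = growth of vehicle-only control cultures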; conditions: S. cerevisiae sgs1 mutant, stronger effect = higher value
Outline: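 Treat defined-mutant yeast with compound; measure growth; calculate inhibition relative to vehicle-treated cells.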

[14] = NCI Yeast Anticancer Drug Screen. Data for the rad18 strain (AID 177); conditions: S. cerevisiae rad18 mutant growth inhibition, stronger effect = higher value
Outline: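 A genetically defined yeast mutant impaired in DNA damage repair was treated with test compounds, then its growth was measured against cultures receiving vehicle alone.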

[15] = NCI Yeast Anticancer Drug Screen. Data for the mlh1 rad18 strain (AID 175); conditions: S. cerevisiae mlh1 rad18 strain growth inhibition, stronger effect = higher value
Outline: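 Test agents were incubated with a yeast strain of defined genotype (DNA damage repair defect). Inhibition of growth was derived by comparison with vehicle-exposed cultures.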

[16] = at 5.0 µM (retest, dose inferred, filed as 0.5)
[17] = at 50.0 µM (retest, dose inferred, filed as 5.0)

Measured: growth inhibition

O=[N+]([O-])c1cc[n+]([O-])c(Cl)c1
inactive: [1]; at 1.2 µM 1% | [1]; at 3.7 µM 12% | [1]; at 11.0 µM 10% | [2]; at 1.2 µM 8% | [2]; at 3.7 µM 14% | [2]; at 11.0 µM 44% | [3]; at 1.2 µM 12% | [3]; at 3.7 µM -4% | [3]; at 11.0 µM 24% | [4]; at 1.2 µM 1% | [4]; at 3.7 µM 9% | [4]; [16] 9% | [4]; at 11.0 µM 28% | [5]; at 1.2 µM 5% | [5]; at 3.7 µM 15% | [5]; [16] -3% | [5]; at 11.0 µM 26% | [6]; at 1.2 µM 1% | [6]; at 3.7 µM 5% | [6]; at 11.0 µM 19% | [7]; [16] 1% | [8]; at 1.2 µM -6% | [8]; at 3.7 µM -4% | [8]; at 11.0 µM 12% | [9]; [16] 10% | [10]; at 1.2 µM -16% | [10]; at 3.7 µM -16% | [10]; [16] 5% | [10]; at 11.0 µM -8% | [11]; at 1.2 µM -55% | [11]; at 3.7 µM -50% | [11]; at 11.0 µM -42% | [12]; at 1.2 µM -11% | [12]; at 3.7 µM 16% | [12]; at 11.0 µM 30% | [13]; at 1.2 µM 8% | [13]; at 3.7 µM 10% | [13]; at 11.0 µM 34% | [14]; at 1.2 µM -25% | [14]; at 3.7 µM -21% | [14]; at 11.0 µM -5%
active: [1]; at 33.0 µM 82% | [1]; at 100.0 µM 98% | [2]; at 33.0 µM 94% | [2]; at 100.0 µM 98% | [3]; at 33.0 µM 99% | [3]; at 100.0 µM 99% | [4]; at 33.0 µM 100% | [4]; [17] 99% | [4]; at 50.0 µM 99.5% | [4]; at 100.0 µM 100% | [5]; at 33.0 µM 100% | [5]; [17] 99% | [5]; at 50.0 µM 99.7% | [5]; at 100.0 µM 99% | [6]; at 33.0 µM 97% | [6]; at 100.0 µM 100% | [7]; [17] 99% | [7]; at 50.0 µM 99.8% | [8]; at 33.0 µM 79% | [8]; at 100.0 µM 99% | [9]; [17] 98% | [9]; at 50.0 µM 99% | [10]; at 33.0 µM 98% | [10]; [17] 99% | [10]; at 50.0 µM 99.5% | [10]; at 100.0 µM 99% | [11]; at 33.0 µM 99% | [11]; at 100.0 µM 99% | [12]; at 33.0 µM 98% | [12]; at 100.0 µM 99% | [13]; at 33.0 µM 100% | [13]; at 100.0 µM 100% | [14]; at 33.0 µM 98% | [14]; at 100.0 µM 99%

Nc1ccc(S(=O)(=O)Nc2nc3c(c(=O)[nH]2)CCCC3)cc1
active: [1]; at 11.0 µM 87% | [1]; at 33.0 µM 99% | [1]; at 100.0 µM 99% | [4]; at 11.0 µM 93% | [4]; at 33.0 µM 99% | [4]; [17] 98% | [4]; at 50.0 µM 99.5% | [4]; at 100.0 µM 99% | [5]; at 33.0 µM 99% | [5]; [17] 99% | [5]; at 50.0 µM 99.5% | [5]; at 100.0 µM 99% | [6]; at 11.0 µM 94% | [6]; at 33.0 µM 100% | [6]; at 100.0 µM 100% | [7]; [17] 99% | [7]; at 50.0 µM 99.5% | [8]; at 33.0 µM 99% | [8]; at 100.0 µM 99% | [9]; [17] 99% | [9]; at 50.0 µM 99.2% | [10]; at 11.0 µM 92% | [10]; at 33.0 µM 99% | [10]; [17] 98% | [10]; at 50.0 µM 99.3% | [10]; at 100.0 µM 99% | [12]; at 11.0 µM 75% | [12]; at 33.0 µM 99% | [12]; at 100.0 µM 99% | [13]; at 11.0 µM 95% | [13]; at 33.0 µM 99% | [13]; at 100.0 µM 99% | [15]; [16] 84% | [15]; [17] 99% | [15]; at 50.0 µM 99.4%
inactive: [1]; at 1.2 µM 14% | [1]; at 3.7 µM 18% | [4]; at 1.2 µM 21% | [4]; at 3.7 µM 22% | [4]; [16] 31% | [5]; at 1.2 µM 0% | [5]; at 3.7 µM 4% | [5]; [16] 28% | [5]; at 11.0 µM 48% | [6]; at 1.2 µM 19% | [6]; at 3.7 µM 33% | [7]; [16] 44% | [8]; at 1.2 µM 5% | [8]; at 3.7 µM 5% | [8]; at 11.0 µM 21% | [9]; [16] 8% | [10]; at 1.2 µM 33% | [10]; at 3.7 µM 40% | [10]; [16] 14% | [12]; at 1.2 µM 8% | [12]; at 3.7 µM 20% | [13]; at 1.2 µM 36% | [13]; at 3.7 µM 47% | [14]; at 1.2 µM 33% | [14]; at 3.7 µM 48%
